Measured values: the supplement of paper PMC6555819

Assays:
Test in all cases: PBM binding z-score (relative to random genomic background probes); higher = stronger binding; sequences stand for … in GC…GCGATTGACAGCGTAGAATGAAGG
[1] = system: FXR:RXRa (NR concentration 270 nM, RXRa partner concentration 90 nM)
How it was run: (§1)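 Ligand-free nuclear receptor dimers were applied to custom Agilent 4×180K protein-binding microarrays whose double-stranded probes carried direct-repeat seeds, single-nucleotide variants, half-site ablations and random human genomic background sequences in 34-nt variable regions. Incubation lasted 1 h. Binding z-scores were computed against the random background probes from regression-normalized fluorescence.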

[2] = system: LXRa:RXRa (NR concentration 270 nM, RXRa partner concentration 90 nM)
How it was run: as §1

[3] = system: LXRa homodimer (NR concentration 270 nM)
How it was run: as §1

[4] = system: LXRb:RXRa (NR concentration 270 nM, RXRa partner concentration 90 nM)
How it was run: as §1

[5] = system: LXRb homodimer (NR concentration 270 nM)
How it was run: as §1

[6] = system: PPARa:RXRa (NR concentration 270 nM, RXRa partner concentration 90 nM)
How it was run: as §1

[7] = system: PPARg:RXRa (NR concentration 180 nM, RXRa partner concentration 90 nM)
How it was run: as §1

[8] = system: PPARg:RXRa 270nM:90nM, anti-RXR (NR concentration 270 nM, RXRa partner concentration 90 nM)
How it was run: as §1

[9] = system: PPARg:RXRa 30nM:10nM, anti-RXR (NR concentration 30 nM, RXRa partner concentration 10 nM)
How it was run: as §1

[10] = system: PPARg:RXRa 90nM:30nM, anti-RXR (NR concentration 90 nM, RXRa partner concentration 30 nM)
How it was run: as §1

Sequence | PBM binding z-score [1] | PBM binding z-score [2] | PBM binding z-score [3] | PBM binding z-score [4] | PBM binding z-score [5] | PBM binding z-score [6] | PBM binding z-score [7] | PBM binding z-score [8] | PBM binding z-score [9] | PBM binding z-score [10]
CATACAGGGTCAGCTAGGCCTGAGTAGGGACGGC | 4.59 | 2.64 | -0.384 | 1.79 | 0.0921 | 4.12 | 3.11 | 2.94 | 0.751 | 1.89
TATATAGGGTCAAAGGCCAGAGTACGAATGTCGA | 7.32 | 6.1 | 2.48 | 5.05 | 2.01 | 6.35 | 8.65 | 7.34 | 5.8 | 7.54
AATACAGGGTCAACGTAGGCCAGAGTACGCACAG | 7.15 | 6.18 | 1.92 | 4.41 | 1.47 | 5.88 | 6.89 | 6.32 | 2.82 | 4.85
TCTCGGAGGACACGAAGGTCAGAGCTTTCCAGAG | 1.16 | 1.13 | -0.0274 | 0.923 | -1.06 | 1.98 | 0.444 | 1.45 | 2.1 | 1.96
CCGACTGGGGCCAAGGTTACCATACTCAGTACGA | 0.714 | 0.334 | -0.174 | 0.728 | -0.267 | 1.91 | 3.85 | 4.51 | 1.74 | 3.8
TAGCCTAGGGCATGCGGGCCAGTATAGTGTCGGC | -0.782 | -0.599 | -1.01 | -1.17 | -1.07 | -0.591 | -0.378 | -0.777 | -1.03 | -0.989
ACAGACAGGTGAGTGAACGTAACTCAGCTGGACG | -0.265 | -0.366 | -0.561 | -0.436 | -0.532 | -0.0939 | 0.744 | -0.203 | -0.222 | -0.308
GTACCAAGGTGAATAGGTCGTTAATGAGTAGGCG | 0.719 | 0.484 | -0.0766 | 0.302 | -0.312 | 2.18 | 1.38 | 1.71 | 0.588 | 1.07
CGTCCAAGGTCAATGCTAGGTCTGTGAAAGCATT | 6.34 | 4.7 | 0.321 | 3.41 | 0.865 | 5.01 | 3.28 | 3.99 | 0.804 | 2.73
CGAACAAGGTCAAGGACAGTGAATCTCCGCACGC | 7.13 | 5.06 | 0.53 | 3.78 | 0.377 | 5.74 | 5.98 | 5.82 | 2.42 | 4.59
CCGACTGGGCCAAAAAGGTCATTGATGCCGATAA | 3.41 | 4.25 | 2.8 | 3.93 | -0.421 | 4.53 | 2.35 | 3.47 | 0.713 | 2.22
ATCGAAAGCTCGTGAGGTGAGTATACAGAAAGGC | -0.207 | -0.537 | -0.718 | -0.546 | -0.682 | -0.128 | 0.416 | 0.00274 | 0.112 | -0.368
CGAACTAGGTCAAGGACAGTGTATCTCCGCACGC | 3.62 | 2.36 | 0.431 | 1.57 | -0.208 | 4.9 | 7.62 | 6.48 | 3.91 | 5.64
CATACAGGGTCAGCTAGGCCAGAGTTGGGACGGC | 4.25 | 2.86 | -0.145 | 2.06 | 0.341 | 4.17 | 3.24 | 2.97 | 0.45 | 1.6
AGTCAAAGTTCATCTAGATAACGTAAGATATGCT | 7.05 | 5.89 | 5.02 | 4.13 | 1.82 | 5 | 6.44 | 6.12 | 3.12 | 5.43
CCGACTGGGGCAAGGTTACCGTAACGCACAGCCA | 0.11 | 0.127 | -0.449 | 0.456 | -1.12 | 1.87 | 2.6 | 3.45 | 0.963 | 2.8
ACTACTTGGTCAGCTGAGGTCACACACAATTCGG | 3.83 | 3.9 | 3.15 | 3.97 | 1.27 | 3.76 | 2.24 | 2.68 | 0.841 | 1.7
CCTAGTTGGTCAGGATGTCACACACCGGATATGA | -0.184 | -0.0235 | 0.256 | 0.227 | 0.348 | 0.0864 | 0.898 | 0.76 | -0.14 | 0.424
GAAACGAGGGCAAGTTGATAGCAGAGTTTGATGG | 1.07 | 0.537 | -0.42 | 0.157 | -0.895 | 2.38 | 1.76 | 1.76 | 0.251 | 1.2
TCTCGGAGGAAACGAAGGTCAGAGCTTTCCAGAG | 0.418 | 0.556 | -0.0873 | 1.02 | -1.15 | 1.72 | -0.151 | 1.19 | 1.74 | 1.39
TCATATAGGTAGTACAGGTGAAAGTCGGCATCTA | 1.11 | 1.01 | 0.38 | 0.84 | 0.0864 | 1.2 | 0.65 | 2.23 | 3.57 | 3.13
AATACAGAGTCATCGTAGGCCAGAGTACGCACAG | 0.102 | 0.331 | -0.311 | -0.227 | -0.569 | -0.149 | 0.955 | 0.273 | -0.0148 | 0.175
CCGACTGGGGCAGAAAGGTTAGCATACCATCCGG | -0.121 | 0.018 | -0.422 | 0.0251 | -1.09 | 1.22 | 1.22 | 1.7 | -0.0378 | 0.958
GGAACGAGGGCATTCGAGTTGATCGCATGGCGAT | 1.56 | 1.88 | -0.524 | 0.182 | -1 | 1.17 | 0.585 | 0.552 | -0.63 | 0.176
